This is a sample that favours compounds with a hit; in the whole collection about 4.4% have one here.
PfHsp90 set2 – growth inhibition of yeast expressing Plasmodium Hsp90 | S. cerevisiae expressing PfHsp90, BacTiter-Glo ATP, 48 h; yeast lacking PDR1 and PDR3 efflux regulators | inhibition, % at 9.4 µM | 310,000 compounds, 0.32% hits | AID 504621;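 active means every replicate shows inhibition above about 80%, whatever the replicate mean, limit read from the data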;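 further: 0% = DMSO neutral controls and 100% = 20 µM radicicol positive controls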
tim23-1 inh – inhibits growth of tim23-1 mutant yeast; inhibition, % at 20 µM; S. cerevisiae tim23-1 growth, BacTiter-Glo luminescence, 24 h; AID 463212; 330,000 compounds, 1.3% hits;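 active means growth inhibition of the mutant yeast at or above 50%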;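 further: temperature-sensitive mutant grown at 25 °C; plate controls were DMSO-treated mutant yeast for no effect and medium wells lacking yeast for full effect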
TIM10 inh – TIM10 yeast growth inhibition. S. cerevisiae TIM10 strain growth, BacTiter-Glo luminescence, 24 h. inhibition, % at 10 µM. 330,000 compounds, 1.4% hits;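 active means inhibition of 40% or more at the single tested concentration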;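 further: wild-type TIM10 isogenic control strain grown at permissive 25 °C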
SUMO Mot1 rescue – SUMOylation pathway inhibition by Mot1-301 growth rescue. 320,000 compounds, 1% hits. S. cerevisiae Mot1-301 growth rescue, ATP luminescence, 38.5C; percent above DMSO median, 100 means doubled. growth rescue, % at 18.8 µM;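 active means every valid replicate shows activation above 250% relative to neutral control wells; inactive means the rest, any valid replicate at or below 250%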;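 further: OY570 slx delta 5 strain wells were the positive control but not used for scaling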
tim10-1 inh – growth inhibitors of tim10-1 mutant yeast; S. cerevisiae tim10-1 ts strain growth, BacTiter-Glo, 24 h; inhibition, % at 20 µM; 330,000 compounds, 2.2% hits;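 active means inhibition of at least 40%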;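 further: mutant grown at 25 °C; 0% = DMSO wells with yeast and 100% = wells holding no yeast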
tim10-1 confirm – tim10-1 yeast growth inhibition, confirmed | 7,400 compounds, 56% hits | inhibition, % at 20 µM | S. cerevisiae tim10-1 ts strain growth, BacTiter-Glo, 24 h | shares compounds with tim10-1 inh;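 active means inhibition of yeast growth at or above a set limit in either of two repeat tests at 20 µM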;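 further: tim10-1 mutant grown at permissive 25 °C to find synthetic lethal compounds; 0% = DMSO yeast wells and 100% = medium wells without yeast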
The depositor's hits bear a star; / = no result given.

SMILES	PfHsp90 set2	tim23-1 inh	TIM10 inh	SUMO Mot1 rescue	tim10-1 inh	tim10-1 confirm
CCC(C)(C)C1CCC2(CC1)NC(=S)N(c1ccccc1)N2 (centres undefined)	21	1	-16	214	-4	/
C[C@H]1CN([C@@H](C)CO)C(=O)c2cccc(NC(=O)c3cnccn3)c2O[C@@H]1CN(C)S(=O)(=O)c1ccc(F)cc1	4	3	0	-3	-6	/
O=C(Cc1ccc(Cl)cc1)Nc1ccc(Br)cn1	-13	31	16	14	41*	16
O=S(=O)(CCN1CCN(C(c2ccccc2)c2ccccc2)CC1)C(F)(F)F	-27	26	31	61	41*	33*
Cc1cc(F)ccc1NC(=O)c1cc(S(=O)(=O)N2CCc3ccccc32)cn1C	12	7	-6	2	4	/
COCCNC(=O)c1cc2c(s1)-c1ccc(Cl)cc1SC2	2	33	10	-13	42*	41*
C[C@@]12CCC3[C@@](CCC4[C@@]3(C)CCC[C@@]4(C)C(=O)N3CCOCC3)(CC1=O)C2 (some centres undefined)	14	38	16	141	12	/
COc1ccc(C(=O)ON=C2C=C(C)C(=O)C(C)=C2)cc1	16	36	22	32	48*	21
COc1ccc2c(c1)CCC/C2=N\Nc1nc(C(=O)NN)cs1	/	28	25	0	41*	38*
COc1ccc2c(CC(=O)NCCN3C(=O)S/C(=C\c4cccnc4)C3=O)coc2c1	-4	30	7	4	50*	16
CCCCc1cc(=O)oc2cc(OC(C)C(=O)NCc3ccccn3)c(Cl)cc12 (centres undefined)	-61	24	5	12	41*	-36
O=C(CCN1C(=O)S/C(=C\c2ccccc2)C1=O)N1CCOCC1	-14	2	25	-5	52*	31
CCSC1(SCC)N=C(N)C2(C#N)C(c3ccc(OC)c(OC)c3OC)C12C#N (centres undefined)	7	14	33	/	61*	62*
Cc1ccc(NC(=O)CSCC(=O)Nc2nnc(C3CC3)s2)cc1	/	-2	-9	4	-9	/
O=c1[nH]c2ccccc2nc1N1CCOCC1	4	13	1	-8	-4	/
CC1CCc2nc(NC(=O)C3COc4ccccc4O3)sc2C1 (centres undefined)	-2	38	27	-21	49*	27
O=C(Oc1ccccc1O)c1cccc2ccccc12	/	43	21	9	47*	34*
COc1ccc(OC)c(NC(=O)c2cccc3c2C(=O)N(C2CCCCC2)C3)c1	6	29	25	-2	54*	11
Cc1cccc(CNC(=O)c2ccc3c(c2)N(C)CCS3)c1	10	30	0	114	22	/
N#Cc1c(-c2cccs2)cc(-c2cccnc2)nc1N	-6	37	26	-4	43*	29
Fc1ccc(Oc2ccnc(Cl)n2)c(Cl)c1	/	-23	-9	-1	-3	/
Cc1cccc(NC(=O)c2cc(-c3ccco3)nc3ccccc23)n1	-30	26	25	1	41*	17
COC(=O)c1ccccc1N(C)S(=O)(=O)c1cc2c3c(c1)CCC(=O)N3CCC2	-28	17	19	0	4	/
CC(C)(C)c1ccc(C(=O)CC(=O)c2cc(Cl)ccc2O)cc1	20	21	20	-16	36	/
COc1cc(/C=C2/CCc3ccccc3C2=O)cc(OC)c1OC	1	42	40	19	41*	29
SMILES	PfHsp90 set2	tim23-1 inh	TIM10 inh	SUMO Mot1 rescue	tim10-1 inh	tim10-1 confirm
COc1ccccc1CC(=O)N1CCN(S(=O)(=O)c2ccccc2F)CC1	-1	0	-9	96	-8	/
Cc1ccccc1SCC(=O)Nc1cc(C(F)(F)F)ccc1N1CCOCC1	-37	35	23	-3	44*	34*
COc1ccc2cc3cc(C(=O)N4CCCC(C)C4)oc3nc2c1 (centres undefined)	4	44	22	-2	45*	13
O=C(Oc1cccc2c(O)cccc12)c1ccccc1Cl	6	/	/	/	/	/
Cc1ccc(-c2cc(=O)[nH][nH]2)c(C)c1	18	25	30	-18	44*	24
CC(=O)NCCNC(=O)c1ccc(NC2=NC3CS(=O)(=O)CC3S2)cc1 (centres undefined)	-4	0	-1	27	-6	/
Cc1c(C)c2ccc(Oc3ccc([N+](=O)[O-])cc3C(F)(F)F)c(C)c2oc1=O	5	22	19	-6	40*	23
COc1ccc(NC(=O)CNc2ccccc2N2CCCC2=O)cc1S(=O)(=O)N1CCOCC1	-2	-7	7	-11	-8	/
Cc1nn(-c2ccccc2)c(Cl)c1/C=N/NC(=O)OC(C)(C)C	1	39	-8	1	44*	21
Cc1cc(C)c(OCC(=O)OC(C)C(=O)N2CCc3ccccc32)c(C)c1 (centres undefined)	7	18	-9	8	9	/
CCN(C(=O)c1cccc(S(=O)(=O)N(C)C)c1)C12CC3CC(CC(C3)C1)C2	-4	43	22	60	41*	23
N#Cc1ccccc1OCC(=O)OCC(=O)NC1CC1	4	-3	9	-1	1	/
COc1ccc2nc(N/C(N)=N/C(=S)Nc3ccccc3)nc(C)c2c1	-51	44	37	6	50*	19
COc1ccc(CC(=O)O/N=C(\N)c2ccccn2)cc1	-1	5	12	0	11	/
Cc1nn(-c2ccccc2)c(Cl)c1/C=N/Nc1ccc(S(=O)(=O)Nc2ccccc2C(=O)O)cc1[N+](=O)[O-]	-17	31	5	93	42*	36*
COc1ccc(NC(=O)Nc2ccc3c(c2)C(=O)N([C@H](C)CO)C[C@H](C)[C@@H](CN(C)C(=O)Nc2c(C)noc2C)O3)cc1	-17	10	0	-8	14	/
Cc1ccc(/C=C/C(=O)N2CC(C)CC(C)C2)o1 (centres undefined)	/	31	19	-27	43*	31
COc1ccc(C(=O)N2CCOCC2)cc1Br	-1	-2	-5	32	10	/
O=C(CNC(=O)c1ccc(Br)o1)Nc1ccncc1	/	2	-2	-5	2	/
COc1cc2c(cc1OC)CN(C(=O)c1cc(C3CC3)nn1-c1ccccc1)CC2	-3	37	6	1	-3	/
Cn1nc(-c2ccc(Cl)cc2)c2cc(C(=O)N3CCN(C(=O)c4ccco4)CC3)sc21	-8	33	24	0	41*	5

Screening data: PubChem, several laboratories
